PLC-gamma1 inh: inhibitors of human phospholipase C gamma1. P19174. purified PLC-gamma1, fluorogenic substrate, fluorescence. inhibition, % at 12.2 µM. hit rate 0.84% among 370,000. AID 720700; in the data active = inhibition above about 9.5%
LEDGF integ inh: blocks HIV-1 LEDGF/p75-dependent DNA integration. inhibition, % at 3.7 µM. hit rate 0.64% among 370,000. TR-FRET IN-LEDGF/p75 DNA integration, Eu/Cy5. AID 743269;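 active = inhibition above the screen-wide mean plus 3 SD, cut at about 13% in these data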;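 note: signal is the Cy5 over europium emission ratio at 671 and 618 nm; 0% = plate median of compound wells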
UHRF1 MBD2 ctr: blocks human UHRF1 binding to methylated DNA; UHRF1 binding to methylated oligo, TR-FRET; hit rate 0.75% among 370,000; inhibition, % at 4.4 µM; Q96T88;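 note: UHRF1 SRA domain binding a hemimethylated CpG hairpin DNA probe; 0% = median of test compound wells and 100% = reference inhibitor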
Target sequence (Q96T88 whole entry, looked up, the tested form may be a part): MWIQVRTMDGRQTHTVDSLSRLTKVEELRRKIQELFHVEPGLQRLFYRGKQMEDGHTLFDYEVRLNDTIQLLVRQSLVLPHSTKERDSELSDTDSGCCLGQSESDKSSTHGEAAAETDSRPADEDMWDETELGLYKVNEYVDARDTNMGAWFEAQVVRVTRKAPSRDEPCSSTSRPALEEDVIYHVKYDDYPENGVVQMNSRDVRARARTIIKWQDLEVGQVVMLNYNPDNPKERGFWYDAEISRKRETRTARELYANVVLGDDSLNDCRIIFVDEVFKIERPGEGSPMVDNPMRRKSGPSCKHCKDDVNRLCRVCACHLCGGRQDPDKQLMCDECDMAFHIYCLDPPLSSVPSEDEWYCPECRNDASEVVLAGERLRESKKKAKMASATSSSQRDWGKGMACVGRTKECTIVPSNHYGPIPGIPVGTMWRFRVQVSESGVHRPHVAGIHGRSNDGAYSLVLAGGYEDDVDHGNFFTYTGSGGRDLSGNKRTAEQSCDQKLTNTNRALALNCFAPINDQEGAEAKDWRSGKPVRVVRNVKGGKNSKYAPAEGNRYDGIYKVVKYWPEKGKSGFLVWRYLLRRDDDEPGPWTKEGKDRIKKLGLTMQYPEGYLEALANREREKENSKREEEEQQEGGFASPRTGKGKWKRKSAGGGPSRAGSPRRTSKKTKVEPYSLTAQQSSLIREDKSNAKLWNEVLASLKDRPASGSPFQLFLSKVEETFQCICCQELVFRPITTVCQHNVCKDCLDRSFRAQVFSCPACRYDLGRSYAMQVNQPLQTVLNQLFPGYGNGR
MBD2 DNA inh: inhibitors of human MBD2 binding to methylated oligonucleotide; Q9UBB5; TR-FRET; inhibition, % at 4.4 µM; hit rate 0.31% among 370,000; in the data active = inhibition above about 13%
PLC-beta3 inh: PLC-beta3 (human) inhibition, primary screen. Q01970. Purified PLC-beta3, fluorogenic substrate, fluorescence. inhibition, % at 12.2 µM. hit rate 0.18% among 370,000. AID 720704; in the data active = inhibition above about 11%;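 note: 0% = median of compound wells on plate and 100% = full blocker control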
UHRF1 DNA bind: UHRF1 methyl-oligo binding inhibition as MBD2 counter-screen; shares compounds with MBD2 DNA inh; UHRF1 binding to methylated oligonucleotide, TR-FRET; hit rate 25% among 1,000; inhibition, % at 4.4 µM;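 note: UHRF1 SRA domain binding a labeled hemimethylated CpG hairpin DNA; 0% = vehicle only and 100% = reference inhibitor with vehicle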
MBD2 confirm: confirmation of human MBD2-DBD methylated oligonucleotide binding inhibitors; shares compounds with MBD2 DNA inh; TR-FRET MBD2-DBD binding to methylated oligonucleotide; inhibition, % at 4.4 µM; hit rate 26% among 1,000; AID 720531; in the data active = inhibition above about 14%
Numbers without * were called inactive. Compounds with a hit are over-represented: about 2.3% of the library has one in this group of screens. Cut-off read from the data, not from the text of the source, unless noted: active = inhibition above about 21%; inactive = the rest.

SMILES	PLC-gamma1 inh	LEDGF integ inh	UHRF1 MBD2 ctr	MBD2 DNA inh	PLC-beta3 inh	others
CCN(CC)C(=O)c1ccc2c(c1)C1C=CCC1C(C(=O)O)N2 (configuration not stated)	-20	39*	20	-2	-33
O=C1NC(=O)N(Cc2ccco2)C(=O)/C1=C/c1cccn1CCOc1ccccc1Cl	-5	57*	50*	12	-13
Cc1cc(O)c2c(c1)C(=O)[C@@]13C(=C2O)C(=O)[C@H]2C(O)[C@@H]1[C@H]1C(O)[C@@H]3C(=O)C3=C(O)c4c(O)cc(C)cc4C(=O)[C@@]312 (some centres not stated)	6	8	11	5	-4
CC1(C)CN(S(=O)(=O)OCC(Cl)(Cl)Cl)C(=O)N1	9.8*	3	1	-8	7
O=C(C[N+]12CCC(CC1)C(CO)C2)c1ccc([N+](=O)[O-])cc1 (configuration not stated)	2	-1	29*	4	0
C[C@H](NC(=O)OCc1ccccc1)[P+](=O)O	2	-1	-3	14*	5	UHRF1 DNA bind=7;MBD2 confirm=1
Cc1cc2c(C(C)C)c(O)c(O)c(C=O)c2c(O)c1-c1c(C)cc2c(C(C)C)c(O)c(O)c(C=O)c2c1O	-2	66*	-4	-7	-21
c1ccc(-c2cc(-c3ccccc3)[n+](-c3ccccc3)c(-c3ccccc3)c2)cc1	-3	2	2	13*	-15	UHRF1 DNA bind=13;MBD2 confirm=40*
CC[N+](C)(CC)CCCCOc1ccc2c(c1)C(=O)c1cc(OCCCC[N+](C)(CC)CC)ccc1-2	4	0	41*	17*	-4	UHRF1 DNA bind=49*;MBD2 confirm=31*
CCC1(C)CN(S(=O)(=O)OCC(Cl)(Cl)Cl)C(=O)N1 (configuration not stated)	2	1	-2	1	3
CN1C(=O)N(C)C(=O)C2(Sc3ccccc3C2=O)C1=O	-97	29*	3	5	-120
CCCCSP1(=S)NCCCO1 (configuration not stated)	0	0	-6	38*	0	UHRF1 DNA bind=5;MBD2 confirm=1
CC(=O)N1c2ccccc2C(c2ccccc2)=NCC1C(=O)NC1CCCCC1 (configuration not stated)	-1	2	0	0	2
COC1=CC23CCCN2CCc2cc4c(cc2C3C1O)OCO4 (configuration not stated)	-4	-3	43*	1	-2
Cc1ccccc1N1C(=O)NC(=O)/C(=C/c2ccc(N3CCOCC3)o2)C1=O	-11	3	-23	-21	-15
Cc1cccc(N2C(=O)/C(=C/c3ccc(N4CCN(C)CC4)o3)C(=O)NC2=S)c1C	-18	14*	7	-5	-20
COC(=O)[C@@]1(O)c2c(oc3cccc(O)c3c2=O)C=C[C@H]1O	-2	1	-1	3	2
O=C(NCCN1CCC2(CC1)C(=O)NCN2c1ccccc1)c1ccc(F)c(F)c1	2	0	2	-2	1
COC(=O)C1=C(c2ccc(-c3ccccc3)c(F)c2)C[C@@H]2CC[C@H]1N2C(=O)NCc1cc(C)oc1C(F)(F)F	10.0*	3	-1	4	8
O=C1C=C(N2CC2)c2ccccc2C1=O	-15	39*	6	-13	-32
COCCNC(=S)N1Cc2ccccc2-n2nncc2C1	-1	3	2	0	2
COc1ccc(CCn2c(O)c(/C=N/N3CCOCC3)c(=O)[nH]c2=O)cc1OC	-2	-4	42*	-1	-3
COc1ccc(CN2C(=O)NC(=O)/C(=C/c3ccoc3)C2=O)cc1	-14	10	21*	8	-23
CC(C)(C)NC(=S)N1Cc2ccccc2-n2nncc2C1	13*	7	4	2	2
COc1ccc(CN2C(=O)NC(=O)/C(=C/c3cc(OC)c(OC)c(OC)c3)C2=O)cc1	-6	1	-5	1	-14
SMILES	PLC-gamma1 inh	LEDGF integ inh	UHRF1 MBD2 ctr	MBD2 DNA inh	PLC-beta3 inh	others
CCOC(=O)CC[C@@H]1CC[C@]2(CCCN(Cc3ccccn3)C2)O1	-2	1	0	1	-1
COc1ccc(-c2nc3ccc(Br)cn3c2CC(=O)N2CCCC2)cc1OC	-17	0	23*	8	-20
CC(C)(C)NC(=O)CN1C(=O)[C@@H](Cc2c[nH]c3ccccc23)N=C(c2ccccc2)c2ccccc21	1	5	-4	-1	1
C=CCCC(NC(=O)OCc1ccccc1)P(=O)(Oc1ccccc1)Oc1ccccc1 (configuration not stated)	1	-2	2	4	1
O=C(O)Cn1cc(/C=C2\C(=O)NC(=O)N(Cc3ccco3)C2=O)c2ccccc21	-6	86*	85*	25*	-13	UHRF1 DNA bind=56*;MBD2 confirm=18*
CN1C(=O)NC(=O)/C(=C/c2ccc([N+](=O)[O-])o2)C1=O	-10	37*	65*	12	-17
COc1ccc(-n2c(O)c(/C=C3\C=Nc4ccc(Br)cc43)c(=O)[nH]c2=O)c(OC)c1	-3	-4	-2	28*	-7	UHRF1 DNA bind=8;MBD2 confirm=2
COc1ccc2c(c1OC)C(=O)OC2C1c2cc3c(cc2CCN1C)OCO3 (configuration not stated)	-23	1	6	-4	-22
COc1ccc(C(SCC(NC(=O)OCc2ccccc2)C(=O)O)c2ccc(OC)cc2)cc1 (configuration not stated)	-1	-3	0	-3	-6
O=C1NC(=O)N(Cc2ccccc2)C(=O)/C1=C\c1ccco1	-14	6	1	-4	-23
Cc1ccc(NP(=O)(Oc2ccccc2)Oc2ccccc2)cc1	-2	-2	-1	-5	-3
Clc1cccc(N2Cc3cc(-c4ccccc4)ccc3-n3nncc3C2)c1	12*	67*	10	9	-3
Cc1ccc(OP(=O)(NCc2ccccc2)Oc2ccc(C)cc2)cc1	8	2	23*	5	1
CCC1(c2ccccc2)C(=O)N(C)C(=O)N(C)C1=O	7	-3	1	1	0
N#CCC[C@@H]1CC[C@]2(CCCN(Cc3ccncc3)C2)O1	-2	0	1	3	-2
COc1ccc(CCn2c(O)c(C=NCCN3CCCCC3)c(=O)[nH]c2=O)cc1OC	-3	-4	-2	1	3
CC(C)(C)n1nnnc1C1CN=C(c2ccccc2)c2ccccc2N1 (configuration not stated)	-1	-2	-1	1	-1
c1ccc(Cn2nnnc2C2CN=C(c3ccccc3)c3ccccc3N2)cc1 (configuration not stated)	-4	-1	-3	-3	-1
Brc1ccccc1	8	2	-4	0	11*

Source: PubChem BioAssay (The Scripps Research Institute Molecular Screening Center)
